Out of some 370,000 compounds screened, about 5,400 (1.5%) were called active. The full list was thinned out, with actives kept by preference. A number with no mark means an inactive call.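 The calls were made as follows: active = activation above the mean of all tested compounds plus 3 SD (cut at about 5.5% in these data); inactive = the rest.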
These compounds were tested on DAF-12 nuclear receptor (Haemonchus contortus) (assay: H. contortus DAF-12 nuclear receptor activators, primary screen, cell-based, luminescence, HEK293, lit1-tk-luc reporter (AID 652067;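 also: 100% = response to 3 µM Δ7-dafachronic acid high control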)). Details: HEK293 hcDAF-12 lit1-tk-luc reporter, at 6.8 µM, stronger effect = higher value, 0% DMSO, 100% Δ7-dafachronic acid.

Structure (SMILES) | activation
COCn1c(C(O)c2ccccc2)cc2ccccc21 (stereo not given) | 6.22% (active)
O=C(NC1CCCCN(Cc2ccc(Cl)cc2)C1=O)c1ccc(Br)cc1 (stereo not given) | -2.55%
Cc1ccc(NC(=O)c2cc3ccccc3o2)cc1 | 10.5% (active)
CN(C)CC(=O)N[C@@H]1C[C@@H]2O[C@H](CO)CC[C@@H]2O[C@@H]1CCc1ccc(C#Cc2ccccc2)cc1 | -2.47%
CCCCN(CC)C(=O)c1ccccc1Oc1ccccc1 | -2.5%
COc1cc(CN2CC(C)CC(C)C2)cc([N+](=O)[O-])c1O (stereo not given) | -3.15%
CCOC(=O)CNc1nc2ccccc2n2c(C)nnc12 | -0.04%
CC(=O)N1C[C@@H](CO)[C@@H](N(C)C(=O)C(C)(C)C)C[C@H]1c1ccccc1Br | -0.9%
O=C(C(=O)N1CCC(CNS(=O)(=O)Cc2ccccc2)CC1)c1cc2ccccc2o1 | -0.72%
Nc1ccc(C(=O)Nc2ccccc2N)cc1 | 10.3% (active)
O=S(=O)(c1ccc(OCC(O)CN2CCN(c3ccccc3Cl)CC2)cc1)N1CCOCC1 (stereo not given) | -1.63%
N=c1c2c3c(sc2nc2n1CCCCC2)CCCC3 | 0.65%
Cc1ccc(-c2nc(C3CCCN(S(=O)(=O)c4ccc(Br)s4)C3)no2)cc1 (stereo not given) | -1.74%
Cc1cc(C)n(C(=O)CCNC(=O)c2ccccc2Cl)n1 | -1.04%
CC(C)N1CCCCC(NC(=O)c2ccc3ccccc3c2)C1=O (stereo not given) | -0.97%
O=C(O)CSc1nccc2ccccc12 | 0.9%
Cc1csc(NC(=O)c2ccc(C)s2)n1 | 6.44% (active)
COc1ccccc1N1CCC(N2CCN(CC(C)(C)C)C(CCO)C2)CC1 (stereo not given) | -0.72%
C[C@H]1CN([C@@H](C)CO)C(=O)CCCn2nncc2CO[C@@H]1CN(C)C(=O)Nc1ccc(N2CCN(C)CC2)cc1 | -1.4%
COc1ccc2nc(SCc3ccccc3)nc(C)c2c1 | 7.19% (active)
O=C(COC(=O)c1ccccn1)NNC(=O)c1ccc([N+](=O)[O-])cc1 | 1.23%
COc1cccc(C(O)Cc2nc3ccccc3n2C)c1OC (stereo not given) | -0.39%
Cc1c(Cl)cccc1NC(=O)Nc1ccc(C(=O)N2CCCC2)cc1 | -1.91%

Structure (SMILES) | activation
S=C(Nc1ccccc1)Nc1ccc2ccccc2c1 | 6.41% (active)
COc1ccc(C2CC(c3cccs3)=NN2C(=O)COC(=O)c2cc3ccccc3cc2O)cc1OC (stereo not given) | -1%
COc1cccc(CN(C)C(=O)CC23CC4CC(CC(C4)C2)C3)c1OC | -1.43%
CCOC(=O)[C@]12CCCCC/C=C\1N(Cc1ccc(OC)cc1)C(=O)[C@H]2CC(=O)N1CCOCC1 | 4.16%
CCCOc1ccc(NC(=O)CC2C(=O)N(C)C(=S)N2Cc2ccc3c(c2)OCO3)cc1 (stereo not given) | -1.25%
Cc1ccsc1C(=O)NC1CCCCC1C (stereo not given) | -1.43%
O=C(COC(=O)CCc1nc2ccccc2c(=O)[nH]1)Nc1ccc(N2CCOCC2)cc1 | -1.31%
COC(=O)[C@]12C[C@H](CC(=O)NCc3ccccc3)C(=O)N(CCc3ccc(OC)c(OC)c3)C1=C[C@H](C(C)(C)C)O[C@@H]2C | -2.1%
COc1ccc2c(c1)CN1CN(CCc3ccccc3)S(=O)(=O)CC21 (stereo not given) | -2.08%
c1ccc(-c2csc(N3CCc4ccccc4C3)n2)cc1 | 1.49%
O=C(CN1CCCCC1)NC(=O)Nc1ccccc1F | 7.05% (active)
Cc1ccc(C)c(NC(=O)COC(=O)Cn2c(C)csc2=O)c1 | -0.15%
COC(=O)c1ccc(CNC(=O)c2ccc3oc(C(C)C)nc3c2)cc1 | 0.43%
CCOc1ccc(/C(O)=C2\C(=O)C(=O)N(c3ccc(OC)cc3)C2c2ccccc2[N+](=O)[O-])cc1 (stereo not given) | 6.27% (active)
COc1ccc(CN2C(=O)N3Cc4cc(OC)ccc4C3CS2(=O)=O)cc1 (stereo not given) | -4.29%
COc1ccc(C2=NN(C(=O)c3ccccc3C(=O)O)C(c3ccccc3O)C2)cc1 (stereo not given) | 12.9% (active)
O=C(NC(=O)c1ccccc1)Nc1ccccc1O | 12.2% (active)
COC(=O)C1=C(C)N(Cc2cccc(C(F)(F)F)c2)C(=NCc2ccccc2)NC1c1ccc(Cl)cc1 (stereo not given) | -0.23%
O=C(O)CN1c2cccc3cccc(c23)S1(=O)=O | 7.97% (active)
C/C(=N/NC(=S)Nc1ccccc1)c1ccc2c(c1)OCO2 | 8.71% (active)
Nc1[nH]c(C(=O)c2ccc(Br)cc2)c(-c2ccc3c(c2)OCO3)c1C(=O)NCCc1c[nH]c2ccccc12 | 0.26%
O=C(NCCC1=CCCCC1)C1CCN(S(=O)(=O)c2ccc(Cl)s2)CC1 | -1.29%
CCOc1ccc(Oc2c(Cl)cnn(-c3ccc(C)cc3)c2=O)cc1 | -0.82%

Structure (SMILES) | activation
Cc1ccc(C2Nc3cccc4cccc(c34)N2)cc1 | 6.38% (active)
O=C(Nc1c(Cl)c(C2CC2)nn1-c1ccccc1)C(Cl)(Cl)Cl | -0.16%
CCNC(=O)COC(=O)/C=C/c1c(C)nn(Cc2cccc(OC)c2)c1Cl | 0.11%
COc1ccc2cc(CCl)c(Cl)nc2c1 | -0.92%
Cc1cc(C(=O)OC(C)C(=O)Nc2cccc(S(=O)(=O)N3CCOCC3)c2)c(C)o1 (stereo not given) | -0.06%
CN1C(=O)C2CC(O)C(SC3CC4C(=O)N(C)C(=O)C4CC3O)CC2C1=O (stereo not given) | 0.52%
COC(=O)c1cc(S(=O)(=O)N2CCN(c3ccccc3C)CC2)cn1C | -0.73%
O=C(NCc1ccccc1)[C@H]1CCCN1C(=O)[C@@H]1CCCN1C(=O)c1ccc(Cl)cc1Cl | -1.62%
C[C@H](O)[C@@H]1C(=O)N2CCc3c([nH]c4c(-c5ccc6c(c5)OCO6)cccc34)[C@@H]2C[C@@H]1N(C)C(=O)c1ccco1 | 1.47%
COc1ccc(C(C)(O)c2nc(-c3cc(F)cc(F)c3)cs2)cc1 (stereo not given) | -1.58%
COc1ccc(-c2ccccc2C2Cc3nnccc3CN2C(=O)Nc2ccccc2)cc1 (stereo not given) | -1.19%
CC(=O)Oc1ccc2c(=O)oc(-c3ccc([N+](=O)[O-])cc3)nc2c1 | -2.73%
O=S1(=O)c2ccc(N3CCN(Cc4ccccc4F)CC3)cc2Oc2ccccc2CN1Cc1cn(Cc2ccc(Cl)cc2)nn1 | 0.96%
N#Cc1nc(N)nc(N(c2ccccc2)c2ccccc2)n1 | -1.6%
COc1ccc(Cn2cc(CN3[C@@H](CC(C)C)COc4cc(Br)ccc4S3(=O)=O)nn2)cc1 | -0.96%
COC(=O)C[C@H]1CC[C@H]2[C@H](COc3ccc(NC(=O)C4CC4)cc3C(=O)N2C)O1 | 0.16%
CCOC(=O)C1CSCCS(=O)(=O)N1Cc1ccc(Cl)cc1 (stereo not given) | -2.38%
CCOC(=O)[C@@]12CCC3=C1N(CCC3)C(=O)[C@H](CC(=O)N1CCN(C(=O)c3ccco3)CC1)C2 | 0.92%
O=C(CSc1nc2ccccc2s1)N=Nc1c(O)[nH]c2ccccc12 | -1.5%
Cc1ccc(NC(=S)NNC(=O)CSc2nnc(SCc3ccccc3Cl)s2)cc1 | 0.49%
O=c1c2c(nc3n1CCCCC3)sc1c(O)cccc12 | 5.87% (active)
Cn1c(NC(=O)c2ccccc2)nc2ccccc21 | 14.3% (active)
CC(C)CNS(=O)(=O)CC1NCCc2ccccc21 (stereo not given) | -2.97%

Structure (SMILES) | activation
Cc1ccc2nc(-c3ccc(CN4CCC(n5cc(-c6ccccc6)[nH]c5=O)CC4)cc3)c(-c3ccccc3)nc2c1 | -2.64%
Cc1ccc(S(=O)(=O)Nc2nc3ccccc3nc2N2CCc3ccccc3C2)cc1 | 6.92% (active)
O=C(Nc1nc2ccc(Cl)cc2s1)c1cc(-c2ccc(Cl)cc2)nc2ccccc12 | 4.5%
O=c1c2cc([N+](=O)[O-])ccc2nc2n1CCC2 | -0.38%
COc1cccc(NC(=O)CN(C)C(=O)CSC(=S)N2CCCC2)c1 | 0.17%
COC(=O)[C@@]12CCCCC=C1N(CCc1ccc(Cl)cc1)C(=O)[C@H]2CC(=O)NCc1ccc(OC)c(OC)c1 | -2.23%
COc1ccnc(NC(=S)N2CCN(c3ncc(C(F)(F)F)cc3Cl)CC2)c1 | -1.75%
O=C(CSc1nnc(-c2cccc(Cl)c2)n1Cc1ccco1)Nc1ccc(OCc2ccccc2)cc1 | -3.78%
CCOC(=O)C1CCN(C(=O)C(C)(C)NC(=O)Nc2ccccc2Cl)CC1 | -0.1%
Cc1csc(SCC(=O)Nc2ccc(C)c(S(=O)(=O)N(C)C)c2)n1 | -0.11%
COc1cc(/C=C/C(=O)OCC(=O)NCCCc2ccccc2)ccc1O | -0.23%
Nc1nc(Nc2ccccc2F)nc(NC2CCCCC2)c1[N+](=O)[O-] | -1.49%
CC(C)(C)C(=O)Nc1ccc(C(=O)N/N=C/c2ccccc2OC(=O)c2ccc(Cl)cc2Cl)cc1 | -1.06%
CN(Cc1ccccc1)C(=O)COC(=O)/C=C/c1ccc2c(c1)OCO2 | -1.03%
C=CC[C@]12C[C@@]3(O[C@H](c4ccc(C(F)(F)F)cc4)N=C3C[C@H](c3ccc(OC)cc3)[C@H]1C)N(C1CCN(Cc3ccccc3)CC1)C2=O | 1.02%
Cc1cc(C)nc(Nc2n[nH]c(-c3ccccc3N)n2)n1 | 8.9% (active)
COc1ccc(NCc2nnc(SCc3ccccc3)n2-c2ccc(OC)cc2)cc1 | -1.98%
CC(C)CNc1cccc2c1S(=O)(=O)N[C@H](CC(C)C)CO2 | -1.3%
Cc1[nH]nc2c1C(c1ccc(Br)cc1)NC2=O (stereo not given) | 1.05%
Cc1cccc(-n2c(O)c(C=Nc3ccccc3N)c(=O)[nH]c2=O)c1 | 6.08% (active)
CC1(C)N=C(N)NC(Nc2ccc(Cl)cc2)=N1 | 0.62%

Source: PubChem BioAssay AID652067 (The Scripps Research Institute Molecular Screening Center, 2013)
